Compounds with a hit are over-represented: about 11% of the library has one in this group of screens.
Pf growth 48h – inhibits P. falciparum growth in the first generation, 48 h. P. falciparum luciferase growth in erythrocytes, 48 h. Potency, µM (doses to about 28.7 µM), for inactives: at the highest dose activity change, negative = inhibition, usual class: inhibitors. actives 5.9% (n = 310,000)
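In quantitative HTS format, infected erythrocytes bearing luciferase-reporter parasites were treated for a single generation at 37 C. Luminescence after adding detection reagent served as the growth measure.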
Pf growth 96h – inhibits malaria parasite growth, 96 h | actives 6.9% (n = 320,000) | P. falciparum luciferase reporter growth, 96 h | Potency, µM (highest dose often 28.7 µM), for inactives: at the highest dose activity change, negative = inhibition, most hits filed as inhibitors
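Readout is luminescence from an integrated firefly luciferase in P. falciparum. Red cells, 2% hematocrit and 0.05% parasitemia final, were cultured with compound through two parasite generations (96 hours) at 37 C, 5% CO2.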
AMA1 RON2 block – AMA1-RON2 (P. falciparum) interaction inhibition | actives 0.2% (n = 360,000) | AlphaScreen AMA1-biotinylated RON2 peptide binding | Potency, µM (highest dose often 58.2 µM), for the others: at the highest dose activity change, negative = inhibition, usual class: inhibitors;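 note: 0% = vehicle wells and -100% = peptide control; nearly all actives have a fitted effect of over 45% in size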
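AMA1 (3D7) with his tag at 25 nM final met compounds first, then biotinylated RON2 peptide at 25 nM; detection used donor plus acceptor beads, 10 µg/mL apiece, read by AlphaScreen after 30 min at room temperature.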
HCV inh – HCV inhibition; Huh7.5.1 HCVcc-Cre infection, luciferase reporter, 44 h; Potency, µM (top dose mostly 41.8 µM), for inactives: at the top dose activity change, negative = inhibition, actives largely listed as inhibitors; actives 3.4% (n = 340,000)
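Cells seeded at 1,000/well and cultured 4 h, then compounds added followed by HCVcc-Cre virus (~0.5 moi). After 44 h further culture, luciferase substrate was added, plates held 15 min at room temperature, and luminescence read for 15 sec.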
Starred values were filed as active, the others as inactive; ! = not confirmed by another sample; [ ] = remark or other dose. Calls come from the whole dose curve; as a rule, active = well fitted curve in the direction sought with a large enough effect; inconclusive = small, poorly fitted or top-dose-only effect, or another doubt; inactive = no such curve, though single readings can be large; an effect the other way counts as inactive or inconclusive. Unless noted, % is set by controls: 0 for no effect and ±100 for the full control effect; potency is the fitted concentration of half-maximal effect.

O=C(Nc1cccc2ccccc12)N1CCN(Cc2ccccc2)CC1 was read as Pf growth 48h -15%, Pf growth 96h 10µM*, AMA1 RON2 block 2% and HCV inh -6%.
Cc1ccc(C)c(N2CCN(C(=S)Nc3ccc4nc(N5CCN(C)CC5)cc(C)c4c3)CC2)c1 was read as Pf growth 48h 10µM*, Pf growth 96h 27%, AMA1 RON2 block -6% and HCV inh 2.5µM*.
C/C(=N\NC(=O)CC#N)C1COc2ccccc2O1 (stereo not given) was read as Pf growth 48h 27%, Pf growth 96h 5%, AMA1 RON2 block 17% and HCV inh -9%.
O=C(NC1CCCCC1)C(c1ccncc1)N(C(=O)c1csnn1)c1ccccc1 (stereo not given) was read as Pf growth 48h 17%, Pf growth 96h 16%, AMA1 RON2 block 24% and HCV inh 2%.
COc1ccc(Cc2c(C(C)(C)C)nc3c(C)cc(Br)cn23)c(C)c1 was read as AMA1 RON2 block -1%.
Screening CCc1sc(N(C(=O)Cc2ccccc2)c2cccc(F)c2)nc1-c1ccc(C)cc1 returned Pf growth 48h inconclusive, Pf growth 96h inconclusive, AMA1 RON2 block 5% and HCV inh 9%.
For COc1cccc(-n2c(SCC(=O)NC3CC3)nc3ccccc3c2=O)c1 the results were AMA1 RON2 block -1%.
Screening Cc1ccc(NC(=S)/N=C(\N)Nc2nc(C)c3cc(C)ccc3n2)c(C)c1 returned Pf growth 48h inconclusive, Pf growth 96h inconclusive, AMA1 RON2 block 33% and HCV inh 2.8µM*.
`CCC(C)(C)NC(=O)CN(CCc1cccc(C)c1)C(=O)c1csnn1` gave Pf growth 48h -14%, Pf growth 96h 0%, AMA1 RON2 block -7% and HCV inh 0%.
Cn1c(NC(=O)C[n+]2cc(-c3ccc(Cl)c(Cl)c3)n3c2CCC3)cc(=O)n(C)c1=O was read as Pf growth 48h 1.3µM*, Pf growth 96h 0.83µM*, AMA1 RON2 block -4%[2.32 µM] and HCV inh 8%.
Screening COc1cccc(NC(=O)N2CCCC2C(=O)NCc2ccccc2)c1 (stereo not given) returned Pf growth 48h 22%, Pf growth 96h 34%, AMA1 RON2 block 15% and HCV inh 4%.
Screening Cn1c(N)c(C(=O)CSc2nnc(-c3c[nH]c4ccccc34)n2C2CC2)c(=O)[nH]c1=O returned Pf growth 48h inconclusive, Pf growth 96h 6.6µM*, AMA1 RON2 block -18% and HCV inh 1%.
`Oc1ccc2ccccc2c1CN1CC2CCC(CC2)C1` gave AMA1 RON2 block -4% and HCV inh 6%.
CC(C)CCNC(=O)C(c1ccco1)N(Cc1ccccc1)C(=O)c1snc(C(N)=O)c1N (stereo not given) was read as Pf growth 48h inconclusive and AMA1 RON2 block 9%.
CC(=O)Cn1c(CN2CCCCC2)nc2ccccc2c1=O was read as Pf growth 48h 10µM*, Pf growth 96h 12%, AMA1 RON2 block 5% and HCV inh 1%.
`C=CCn1c(SCC(=O)NCC2CCCO2)nc2scc(-c3ccc(OC)cc3)c2c1=O` (stereo not given) gave Pf growth 48h 13%, Pf growth 96h 5.2µM* and AMA1 RON2 block 2%.
For CCc1ccccc1NC(=O)CN(C)C(=O)Cn1cnc2ccc(Cl)cc2c1=O the results were Pf growth 48h -17%, Pf growth 96h inconclusive, AMA1 RON2 block -4% and HCV inh 6%.
O=C(Nc1nnc(SCC(=O)N2CCCC2)s1)C1CC(=O)N(c2ccc(F)cc2)C1 (stereo not given) was read as Pf growth 48h -23%, Pf growth 96h 12µM*, AMA1 RON2 block -1% and HCV inh 5%.
`CC(C)(C)OC(=O)N1CCN(C(=O)OCC2c3ccccc3-c3ccccc32)CC1C(=O)O` (stereo not given) gave AMA1 RON2 block 56% and HCV inh 45%.
For O=C(/C=C/c1cccc([N+](=O)[O-])c1)N1CCN(c2ccc(F)cc2)CC1 the results were Pf growth 48h -12%, Pf growth 96h 2%, AMA1 RON2 block 0% and HCV inh -22%.
For Oc1c(CN2CCCCC2)cc(COCc2ccccc2)c2cccnc12 the results were Pf growth 48h 1.9µM*, Pf growth 96h 2.1µM*, AMA1 RON2 block -61% and HCV inh 10µM*.
Cc1cc(Cl)cc(C)c1OCCOCCNCc1ccccc1 was read as Pf growth 48h inconclusive, Pf growth 96h 15µM*, AMA1 RON2 block -6% and HCV inh inconclusive.
Screening CCN(CC)S(=O)(=O)c1ccc(N2CCCCC2)c(NC(=O)C2CCN(C(=O)c3ccc(F)cc3)CC2)c1 returned Pf growth 48h 12µM*, Pf growth 96h 9.3µM*, AMA1 RON2 block 1% and HCV inh inconclusive.
Screening O=C1CCCN1CCCN=c1c([N+](=O)[O-])nn(-c2ccc(Cl)cc2)n1O returned Pf growth 48h inconclusive, Pf growth 96h 23%, AMA1 RON2 block 1% and HCV inh 11µM*.
`COc1ccc2ccccc2c1/C=N/Nc1ccc(Cl)c(C(=O)O)c1` gave Pf growth 48h -11%, Pf growth 96h inconclusive, AMA1 RON2 block -4% and HCV inh 12%.
`CC(C)(C)OC(=O)N1CCC[C@H]1c1nnc(SCc2ccccc2)o1` gave Pf growth 48h inconclusive, Pf growth 96h 12µM*, AMA1 RON2 block -19% and HCV inh 26%.
For O=C(N/N=C/C=C/c1ccc([N+](=O)[O-])cc1)C1COc2ccccc2O1 (stereo not given) the results were Pf growth 48h 11%, Pf growth 96h 12µM*, AMA1 RON2 block 68% and HCV inh -15%.
For O=C(c1cc(COc2ccc3ncccc3c2)on1)N1CCC(O)CC1 the results were Pf growth 48h 5%, Pf growth 96h 203%, AMA1 RON2 block 2% and HCV inh 8.9µM*.
Screening CN1c2ccccc2C(C)(C)C12CC(c1ccc(S(=O)(=O)N3CCCCC3)cc1)=NO2 (stereo not given) returned Pf growth 48h -11%, Pf growth 96h -20%, AMA1 RON2 block -18% and HCV inh 8%.
Screening O=[N+]([O-])c1ccc(O)c(/C=N/Nc2nc3ccccc3[nH]2)c1 returned Pf growth 48h 2.3µM*, Pf growth 96h 76%, AMA1 RON2 block 41% and HCV inh 11µM*.
`O=S(=O)(Nc1ncccn1)c1ccc(NC(=S)NCc2cccnc2)cc1` gave Pf growth 48h 32%, Pf growth 96h -10%, AMA1 RON2 block 0% and HCV inh 9%.

High-throughput results deposited in PubChem BioAssay by National Center for Advancing Translational Sciences (NCATS).
